Reference: PubChem BioAssay (EPA / NIEHS)
Where “and” joins values, the source holds several entries; their conditions need not be identical. Equal values may be shown once. Calls of active or inactive are those of the source. How the source made its calls: active means hit-call score of the fitted dose curve at least 0.9, where 1 is the maximum; inactive means score below 0.9.

Assay: UKN2_HCS_IMR90_neural_migration: University of Konstanz (UKN) Leist Lab Neural Crest Cell Migration Assay in human induced IMR90 Pluripotent Stem Cells (UKN2) (AID 2284204)
Settings: actives raise or lower the signal
Procedure, shortened: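 Using a 96-well stopper format with PLO/laminin/fibronectin coating, neural crest cells from iPSC migrate in cytokine-supplemented N2-S medium; after 24 h, chemicals are applied for a further 24 h, then cells are imaged after dye staining.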

| SMILES | AC50 | outcome |
| --- | --- | --- |
| CC1=C(/C=C/C(C)=C/C=C/C(C)=C/C(=O)O)C(C)(C)CCC1 | 5.77 µM (active) | – |
| CN1CCC[C@H]1c1cccnc1 | – | inactive |
| CC#C[C@]1(O)CC[C@H]2[C@@H]3CCC4=CC(=O)CCC4=C3[C@@H](c3ccc(N(C)C)cc3)C[C@@]21C | 9.67 µM (active) and 5.64 µM (active) | – |

Assay: UKN4_HCS_LUHMES_neurite_outgrowth: University of Konstanz (UKN) Leist Lab Neurite Outgrowth Assay in human LUHMES cells (UKN4) (AID 2284206)
Settings: actives raise or lower the signal
Procedure, shortened: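 Human LUHMES cells were differentiated for two days, replated and treated with chemicals for 24 h. Neurite outgrowth was quantified as calcein-stained neurite area by HCS imaging, fitted bidirectionally relative to DMSO.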

| SMILES | AC50 | outcome |
| --- | --- | --- |
| CC1=C(/C=C/C(C)=C/C=C/C(C)=C/C(=O)O)C(C)(C)CCC1 | 29.8 µM (active) | – |
| CN1CCC[C@H]1c1cccnc1 | – | inactive |
| CC#C[C@]1(O)CC[C@H]2[C@@H]3CCC4=CC(=O)CCC4=C3[C@@H](c3ccc(N(C)C)cc3)C[C@@]21C | 10 µM (active) | – |

Assay: IUF_NPC1b_proliferation_BrdU_72hr: Leibniz Research Institute for Environmental Medicine (IUF) 72-hour Neural Progenitor Cell Bromodeoxyuridine (BrdU) Proliferation Assay (NPC1b) (AID 2284207)
Settings: not given
Procedure, shortened: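 Neural progenitor spheres of human fetal origin are treated for three days; BrdU added for the last 16 h is quantified by luminescence ELISA, with DMSO as baseline and EGF/FGF omission as positive control.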

| SMILES | AC50 | outcome |
| --- | --- | --- |
| CC1=C(/C=C/C(C)=C/C=C/C(C)=C/C(=O)O)C(C)(C)CCC1 | 1.67 µM (active) | – |
| CN1CCC[C@H]1c1cccnc1 | – | inactive |
| CC#C[C@]1(O)CC[C@H]2[C@@H]3CCC4=CC(=O)CCC4=C3[C@@H](c3ccc(N(C)C)cc3)C[C@@]21C | 5 µM (active) | – |

Assay: IUF_NPC1a_proliferation_area_72hr: Leibniz Research Institute for Environmental Medicine (IUF) 72-hour Neural Progenitor Cell Proliferation Area Assay (NPC1a) (AID 2284208)
Settings: not given
Procedure, shortened: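 Spheres of 0.3 mm are plated singly in growth-factor medium and exposed from day 0. After three days at 37C and 5% CO2, sphere area is measured by phase contrast imaging, with activity referenced to DMSO.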

| SMILES | AC50 | outcome |
| --- | --- | --- |
| CC1=C(/C=C/C(C)=C/C=C/C(C)=C/C(=O)O)C(C)(C)CCC1 | 4.35 µM (active) | – |
| CN1CCC[C@H]1c1cccnc1 | – | inactive |
| CC#C[C@]1(O)CC[C@H]2[C@@H]3CCC4=CC(=O)CCC4=C3[C@@H](c3ccc(N(C)C)cc3)C[C@@]21C | – | inactive |

Assay: IUF_NPC1_viability_72hr: Viability Assessment at 72 hours in the Leibniz Research Institute for Environmental Medicine (IUF) Neural Progenitor Cell Proliferation Assay (NPC1) (AID 2284209)
Settings: not given
Method: IUF_NPC1 is a cell-based, multiplexed assay that uses hNPC, a human primary neural progenitor cells, with measurements taken at 72 hours after chemical dosing in a 96-well plate. Human neural progenitor cells (hNPC) are generated from human fetal brain cortex at gestational week (GW) 16-19. Grown in suspension culture and under proliferative conditions (proliferation media and growth factors), these cells represent neural progenitor cell proliferation. In the NPC1 assay, hNPC's are exposed to the test compound for 72h. Cell proliferation is assessed as an increase in sphere area using automated phase contrast imaging and as incorporation of Bromodeoxyuridine (BrdU) during DNA synthesis using a luminescence-based cell proliferation ELISA. In parallel, the cell viability is assessed using an alamar blue viability assay and the cytotoxicity using a lactate dehydrogenase dependent membrane integrity assay.IUF_NPC1_viability_72hr is one of 4 assay components measured from the IUF_NPC1 assay. It is designed to measure cell viability assessed as mitochondria-dependent reduction of resazurin to resorufin using the alamar blue cell viability assay. Viability is measured as a fluorescence signal (relative fluorescence unit) in a multiplate reader. Data from the IUF_NPC1_viability component was analyzed at the endpoint IUF_NPC1_viability in the positive analysis fitting direction relative to DMSO as the negative control and baseline of activity. Using a type of viability reporter, gain or loss-of-signal activity can be used to understand viability effects.
After the cell expansion period, the cells are cultured for up to four weeks in which they are passaged every week. Between one to three days after passaging, depending on the size chosen for passaging, spheres at a size of 0.3 mm are used in the assay. For the assessment of neural progenitor cell proliferation, the spheres are plated in poly-Hema coated 96-well U-bottom plates filled with proliferation medium containing growth factors (EGF and FGF). One 0.25 - 0.35 mm big sphere is plated in the middle of each well. […]

| SMILES | outcome |
| --- | --- |
| CC1=C(/C=C/C(C)=C/C=C/C(C)=C/C(=O)O)C(C)(C)CCC1 | inactive |
| CN1CCC[C@H]1c1cccnc1 | inactive |
| CC#C[C@]1(O)CC[C@H]2[C@@H]3CCC4=CC(=O)CCC4=C3[C@@H](c3ccc(N(C)C)cc3)C[C@@]21C | inactive |

Assay: CCTE_Mundy_HCI_Cortical_Synap_Neur_Matur_NeuriteSpotCountPerNeuriteLength: CCTE's Synaptogenesis and Neurite Maturation Assay in rat cortical cells for Neurite Spot Count per Neurite Length, Mundy Lab (AID 2284210)
Settings: not given
Procedure, shortened: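 Neurite-associated synapse density (synaptophysin puncta per unit neurite length) is measured by fluorescence high-content imaging in rat cortical cultures treated from DIV 7 and fixed at DIV 12, with DMSO as negative control.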

| SMILES | outcome | AC50 |
| --- | --- | --- |
| CC1=C(/C=C/C(C)=C/C=C/C(C)=C/C(=O)O)C(C)(C)CCC1 | inactive | – |
| CN1CCC[C@H]1c1cccnc1 | inactive | – |
| CC#C[C@]1(O)CC[C@H]2[C@@H]3CCC4=CC(=O)CCC4=C3[C@@H](c3ccc(N(C)C)cc3)C[C@@]21C | – | 25.7 µM (active) |

Assay: CCTE_Mundy_HCI_Cortical_NOG_NeuriteLength: CCTE's Neurite Outgrowth Assay in rat cortical cells for Neurite Length, Mundy Lab (AID 2284213);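 on AC50: neurites imaged about 48 to 50 h after chemical exposure began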
Settings: not given
Procedure, shortened: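 First, rat primary cortical cells were plated and, 2 h later, given test chemical as a 1/10 dilution. Finally, βIII-tubulin immunostaining enabled automated imaging of neurite length.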

| SMILES | AC50 | outcome |
| --- | --- | --- |
| CC1=C(/C=C/C(C)=C/C=C/C(C)=C/C(=O)O)C(C)(C)CCC1 | 6.25 µM (active) | – |
| CN1CCC[C@H]1c1cccnc1 | – | inactive |
| CC#C[C@]1(O)CC[C@H]2[C@@H]3CCC4=CC(=O)CCC4=C3[C@@H](c3ccc(N(C)C)cc3)C[C@@]21C | 50 µM (active) and 23.6 µM (active) | – |
